Data as given in PubChem BioAssay (Tox21).
Several values for one entry are separate records, joined by “and”; a condition that tells them apart may be missing. Identical values can stand only once. Records with an inconclusive call do not appear. Where a call stands in place of a potency, no number is given. A structure can be active in one record and inactive in another. Activity calls are given as the source filed them. Unless noted, the call rests on the fitted dose curve; in most records, active means well fitted curve in the direction sought with a large enough effect in the repeat runs; inconclusive means weak or mixed curves; inactive means no such curve, though single readings can be large; an effect the other way counts as inactive or inconclusive.

What was measured:
[1] = A CellTox Green Cytotoxicity Assay to monitor cytotoxicity in HepG2 cells - 32 hour (AID 1224883); further: nearly all actives have a fitted effect of over 50% in size; further: potency means the concentration at half of the fitted maximal effect
In short: (§1)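 HepG2, 600 cells/well premixed w/ CellTox Green; 5 h settle, 37 C/5% CO2; pintool cpd add (DMSO); 37 C, 40 h; fluorescence read at 0, 8, 16, 24, 32, 40 h.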

[2] = qHTS RealTime-Glo MT Cell Viability Assay in HEK293 cells - 24 hour (AID 1224886); further: nearly all actives have a fitted effect of over 50% in size; further: potency means the concentration at half of the fitted maximal effect
In short: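 Viability tracked continuously by luminescence as live cells reduce a prosubstrate for NanoLuc; HEK293 cells preincubated 5 h, compound-treated at 37 C, and read at 0, 8, 16, 24, 32 and 40 h.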

[3] = qHTS RealTime-Glo MT Cell Viability Assay in HEK293 cells - 8 hour (AID 1224887); further: nearly all actives have a fitted effect of over 50% in size; further: potency means the concentration at half of the fitted maximal effect
In short: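 Luminescence readout at each listed time point; HEK293, 600 cells/well, RealTime-Glo MT reagent added with cells; compounds pinned (23 nL in DMSO) after 5 h at 37 C; continuous culture at 37 C.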

[4] = qHTS assay to identify small molecule antagonists of the androgen receptor (AR) signaling pathway using the MDA cell line in the presence of 0.5 nM R1881 - cell viability counter screen (AID 1259242); further: nearly all actives have a fitted effect of over 45% in size; further: potency means the concentration at half of the fitted maximal effect
In short: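 Live-cell protease fluorescence, CellTiter-Fluor, 30 min at 37C. Cells: MDA-kb2, 3,000/well, preincubated 5 hr. Compounds plus 0.5 nM R1881 final, 16 hr, 37C, 0% CO2.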

[5] = qHTS assay to identify small molecule HDAC inhibitors (AID 1259364);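 further: wild-type HCT-116 cells with endogenous class I/II HDAC activity; top concentration of the series differs between compounds; nearly all actives have a fitted effect of over 45% in size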
In short: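 HCT-116 (wild type), 1,500 cells/well, overnight; compound 2 hr 37C 5% CO2; HDAC-Glo I/II reagent 30 min RT; luminescence readout.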

[6] = qHTS assay to identify small molecule agonists of the sonic hedgehog signaling (Shh) pathway - cell viability counter screen (AID 1259366); further: nearly all actives have a fitted effect of over 50% in size; further: potency means the concentration at half of the fitted maximal effect
In short: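 Viability measured fluorometrically (CellTiter-Fluor, 1hr, 37C) in 3T3 Gli1-Luc reporter cells after 23hr compound exposure within a 24hr incubation at 37C/5% CO2.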

[7] = qHTS assay to identify small molecule antagonists of the sonic hedgehog signaling (Shh) pathway - cell viability counter screen (AID 1259367); further: nearly all actives have a fitted effect of over 55% in size; further: potency means the concentration at half of the fitted maximal effect
In short: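 Tox21 library chemicals were tested on a Gli1-Luc NIH/3T3 clone (2,000 cells/well) stimulated by conditioned medium; viability was quantified as fluorescence from CellTiter-Fluor reagent added at 23 hr.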

[8] = qHTS assay to identify small molecule agonists of the sonic hedgehog signaling (Shh) pathway (AID 1259368; calls by dose curve;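 further: NIH/3T3-derived 3T3Gli1-Luc cells carrying a stable Gli1-driven firefly luciferase reporter; series mostly up to about 92 µM; nearly all actives have a fitted effect of over 15% in size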)
In short: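 Read-out: firefly luciferase luminescence from a Gli1 response element reporter stably integrated in NIH/3T3-derived 3T3Gli1-Luc cells, measured 30 min at room temperature after reagent addition. Compound exposure lasted 24 hr at 37 C, 5% CO2.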

[9] = qHTS assay to identify small molecule antagonists of the sonic hedgehog signaling (Shh) pathway (AID 1259369; calls by dose curve; further: nearly all actives have a fitted effect of over 45% in size; further: potency means the concentration at half of the fitted maximal effect)
In short: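 Luminescence readout: firefly Luc under Gli1 response element in 3T3Gli1-Luc cells (NIH/3T3 clone). Antagonist mode, stimulation by conditioned medium; compound exposure 24hr at 37 C, 5% CO2.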

[10] = A CellTox Green Cytotoxicity Assay to monitor cytotoxicity in HEK293 cells - 8 hour (AID 1224884); further: nearly all actives have a fitted effect of over 35% in size; further: potency means the concentration at half of the fitted maximal effect
In short: (§2)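 Read-out: fluorescence of a cell-impermeant cyanine dye staining DNA of dead cells, proportional to cytotoxicity. HEK293, 600 cells/well with reagent, compound (23 nL DMSO) added after 5 h; reads at 0, 8, 16, 24, 32, 40 h.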

[11] = A CellTox Green Cytotoxicity Assay to monitor cytotoxicity in HEK293 cells - 16 hour (AID 1224888); further: nearly all actives have a fitted effect of over 35% in size; further: potency means the concentration at half of the fitted maximal effect
In short: as §2

[12] = qHTS RealTime-Glo MT Cell Viability Assay in HepG2 cells - 0 hour (AID 1224889); further: nearly all actives have a fitted effect of over 50% in size
In short: (§3)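 Viability was tracked continuously by NanoLuc luminescence from prosubstrate reduced by living HepG2 cells, at successive time points over 40 h of compound exposure. Cells with reagent were preincubated 5 h at 37 °C before compound addition.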

[13] = qHTS assay to identify small molecule antagonists of the estrogen receptor alpha (ER-alpha) signaling pathway using the BG1 cell line in the presence of 0.1 nM 17-beta-estradiol - cell viability counter screen (AID 1259241); further: nearly all actives have a fitted effect of over 40% in size; further: potency means the concentration at half of the fitted maximal effect
In short: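 The cell line endogenously expresses full-length ER-alpha and carries four EREs driving luciferase. Cells are cultured 5 days hormone-free, treated 22 hr with compounds and 0.1 nM estradiol, then viability is read by fluorescence.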

[14] = qHTS assay to identify small molecule phospholipidosis (PLD) inducers (AID 1259344; active means well fitted curve in the direction sought with a large enough effect; an effect the other way counts as inactive or inconclusive)
In short: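 Image-based: LipidTOX Red pit count/intensity per well and per cell; HepG2, 24 h compound at 37 C, PFA fixation, Hoechst counterstain.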

[15] = qHTS assay to identify small molecule HDAC inhibitors - cell viability counter screen (AID 1259365)
In short: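 Viability readout: CellTiter-Glo luminescence. Wild-type HCT-116 cells, 2hr compound treatment following overnight attachment at 37 C.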

[16] = molecular target: Estrogen receptor (Homo sapiens) (UniProt P03372); experiment: qHTS assay to identify small molecule antagonists of the estrogen receptor alpha (ER-alpha) signaling pathway using the BG1 cell line in the presence of 0.1 nM 17-beta-estradiol (AID 1259244); further: nearly all actives have a fitted effect of over 50% in size; further: potency means the concentration at half of the fitted maximal effect
In short: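 Luminescence after ONE-Glo (30 min, room temperature) measured ERE-luciferase activity in VM7Luc4E2 cells treated 22 h with compound and 0.1 nM final 17beta-estradiol as stimulator.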

[17] = molecular target: Estrogen receptor beta (Homo sapiens) (UniProt Q92731); experiment: qHTS assay to identify small molecule agonists of the estrogen receptor beta (ER-beta) signaling pathway (AID 1259377; active means well fitted activation curve with a large enough effect in the signal ratio in the repeat runs, not every such curve was filed as active; the % refers to the signal ratio)
In short: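 A UAS-controlled beta-lactamase reporter in ER-beta-UAS-bla HEK293T cells reports receptor activation. Compounds act for 16 hr at 37C in 2% charcoal-stripped serum, and a FRET substrate is read by fluorescence after 2 hours.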

[18] = qHTS RealTime-Glo MT Cell Viability Assay in HepG2 cells - 16 hour (AID 1224885); further: nearly all actives have a fitted effect of over 50% in size; further: potency means the concentration at half of the fitted maximal effect
In short: as §3

[19] = molecular target: Androgen receptor (Homo sapiens) (UniProt P10275); experiment: qHTS assay to identify small molecule antagonists of the androgen receptor (AR) signaling pathway using the MDA cell line in the presence of 0.5 nM R1881 (AID 1259243); further: nearly all actives have a fitted effect of over 50% in size; further: potency means the concentration at half of the fitted maximal effect
In short: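 MDA-kb2, MMTV-luc (AR/GR elements); 3,000 cells/well; cpd + 0.5 nM R1881 final; 16 hr 37C, 0% CO2; ONE-Glo 30 min RT; luminescence.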

[20] = A CellTox Green Cytotoxicity Assay to monitor cytotoxicity in HepG2 cells - 8 hour (AID 1224890); further: nearly all actives have a fitted effect of over 45% in size; further: potency means the concentration at half of the fitted maximal effect
In short: as §1

Chain of Androgen receptor (Homo sapiens) (P10275 whole entry, looked up): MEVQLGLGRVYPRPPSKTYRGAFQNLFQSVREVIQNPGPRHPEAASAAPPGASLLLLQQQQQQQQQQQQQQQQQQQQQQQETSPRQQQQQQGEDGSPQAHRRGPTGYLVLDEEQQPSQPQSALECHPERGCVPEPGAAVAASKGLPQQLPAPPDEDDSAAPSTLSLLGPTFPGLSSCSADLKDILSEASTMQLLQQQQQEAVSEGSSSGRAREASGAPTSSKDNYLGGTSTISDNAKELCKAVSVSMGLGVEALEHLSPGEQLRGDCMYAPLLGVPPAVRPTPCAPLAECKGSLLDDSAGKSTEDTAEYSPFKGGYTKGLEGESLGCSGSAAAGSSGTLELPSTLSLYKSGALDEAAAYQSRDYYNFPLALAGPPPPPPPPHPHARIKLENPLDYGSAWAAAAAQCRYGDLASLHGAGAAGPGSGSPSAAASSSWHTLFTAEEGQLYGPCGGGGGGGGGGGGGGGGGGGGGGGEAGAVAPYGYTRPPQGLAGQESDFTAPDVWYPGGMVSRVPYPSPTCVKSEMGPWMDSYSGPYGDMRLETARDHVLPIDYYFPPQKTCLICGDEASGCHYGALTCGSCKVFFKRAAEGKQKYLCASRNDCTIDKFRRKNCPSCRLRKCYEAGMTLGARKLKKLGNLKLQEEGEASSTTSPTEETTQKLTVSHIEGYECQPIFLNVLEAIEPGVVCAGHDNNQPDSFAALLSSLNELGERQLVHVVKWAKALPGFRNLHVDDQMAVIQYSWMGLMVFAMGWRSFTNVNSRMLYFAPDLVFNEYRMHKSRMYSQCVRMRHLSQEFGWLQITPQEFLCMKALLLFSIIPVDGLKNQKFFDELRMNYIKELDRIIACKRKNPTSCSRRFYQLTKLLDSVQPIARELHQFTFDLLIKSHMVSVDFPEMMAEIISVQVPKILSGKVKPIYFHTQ
Chain of Estrogen receptor beta (Homo sapiens) (Q92731 whole entry, looked up): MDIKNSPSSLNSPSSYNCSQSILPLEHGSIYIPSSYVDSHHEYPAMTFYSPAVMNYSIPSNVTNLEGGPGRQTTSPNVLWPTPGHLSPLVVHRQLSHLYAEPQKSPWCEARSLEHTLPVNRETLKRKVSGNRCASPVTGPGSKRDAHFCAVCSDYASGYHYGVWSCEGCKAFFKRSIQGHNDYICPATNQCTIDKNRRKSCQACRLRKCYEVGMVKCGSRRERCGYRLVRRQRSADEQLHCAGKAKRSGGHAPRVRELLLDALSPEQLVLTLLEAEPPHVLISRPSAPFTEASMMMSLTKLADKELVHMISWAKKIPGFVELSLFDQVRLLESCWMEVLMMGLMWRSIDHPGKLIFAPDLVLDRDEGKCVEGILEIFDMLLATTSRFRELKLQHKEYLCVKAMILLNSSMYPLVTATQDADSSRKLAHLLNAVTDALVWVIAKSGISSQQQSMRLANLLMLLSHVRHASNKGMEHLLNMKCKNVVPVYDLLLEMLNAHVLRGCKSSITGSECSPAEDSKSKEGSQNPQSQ
Chain of Estrogen receptor (Homo sapiens) (P03372 whole entry, looked up): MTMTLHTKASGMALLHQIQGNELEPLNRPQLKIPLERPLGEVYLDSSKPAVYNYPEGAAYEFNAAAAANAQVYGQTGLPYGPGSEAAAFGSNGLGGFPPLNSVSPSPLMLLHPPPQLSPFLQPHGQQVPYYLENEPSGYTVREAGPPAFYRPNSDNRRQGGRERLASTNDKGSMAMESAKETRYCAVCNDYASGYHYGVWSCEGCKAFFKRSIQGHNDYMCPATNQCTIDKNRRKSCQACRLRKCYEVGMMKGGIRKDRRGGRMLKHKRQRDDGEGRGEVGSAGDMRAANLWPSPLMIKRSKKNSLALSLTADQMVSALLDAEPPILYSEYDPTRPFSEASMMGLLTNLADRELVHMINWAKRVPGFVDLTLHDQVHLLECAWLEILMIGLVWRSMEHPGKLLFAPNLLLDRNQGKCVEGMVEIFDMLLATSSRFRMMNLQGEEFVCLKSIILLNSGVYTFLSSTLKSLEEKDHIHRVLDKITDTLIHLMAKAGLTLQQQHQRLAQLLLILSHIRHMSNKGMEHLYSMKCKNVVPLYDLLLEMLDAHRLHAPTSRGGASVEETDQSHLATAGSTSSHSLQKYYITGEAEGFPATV

Structure (SMILES)	Potency [1]	Potency [2]	Potency [3]	Potency [4]	Potency [5]	Potency [6]	Potency [7]	Potency [8]	Potency [9]	Potency [10]	Potency [11]	Potency [12]	Potency [13]	PLD induction [14]	Potency [15]	Potency [16]	Potency [17]	Potency [18]	Potency [19]	Potency [20]
O=[N+]([O-])c1cc([N+](=O)[O-])c2ccccc2c1	inactive	inactive	inactive	inactive	inactive	inactive	inactive	inactive	1.22 µM (active)											
S=C(SSC(=S)N1CCCCC1)N1CCCCC1	0.19 µM (active)	13.4 µM (active)			inactive	2.66 µM (active)	5.96 µM (active)	inactive	5.96 µM (active)	inactive	inactive	inactive	inactive	-4.77% [at 0.0123 µM] (inactive)	inactive					
CC(C)OC(=O)C(O)(c1ccc(Cl)cc1)c1ccc(Cl)cc1	27.5 µM (active)	21.9 µM (active)		inactive	inactive	inactive	inactive	inactive	54.5 µM (active)	inactive		inactive	inactive		inactive	inactive	inactive			
CC(C)(c1ccc(O)c(-c2ccccc2)c1)c1ccc(O)c(-c2ccccc2)c1	49 µM (active)	21.9 µM (active)	21.9 µM (active)		inactive	15.4 µM (active)			12.2 µM (active)			inactive				48.6 µM (active)		49 µM (active)	30.6 µM (active)	
CCCOCC(=Nc1ccc(Cl)cc1C(F)(F)F)n1ccnc1	43.6 µM (active)	43.6 µM (active)	43.6 µM (active)		inactive		54.4 µM (active)	inactive	9.68 µM (active)	54.9 µM (active)	54.9 µM (active)	inactive					inactive			
CC(C)CC(C)(c1ccc(O)cc1)c1ccc(O)cc1	43.8 µM (active)	43.8 µM (active)	43.8 µM (active) and inactive	inactive	inactive	54.6 µM (active)	61.3 µM (active)	inactive	27.4 µM (active)	24.6 µM (active) and inactive		inactive	inactive		inactive					inactive and 49 µM (active)
CCOC(=O)c1ccccc1S(=O)(=O)NC(=O)Nc1nc(Cl)cc(OC)n1	inactive			inactive	inactive	inactive	inactive	inactive	inactive			inactive	inactive		inactive	inactive		inactive		inactive
CC(=O)[O-].CC(=O)[O-].O.O.[Cd+2]	27.2 µM (active)			inactive	inactive	3.8 µM (active)	8.51 µM (active)	inactive	1.07 µM (active)	inactive	inactive	inactive			inactive					inactive
CC(Cl)CN(C)C (stereo unspecified)	inactive			inactive	inactive	inactive	inactive	inactive				inactive	inactive		inactive	inactive		inactive	inactive	inactive
CC(=O)OC1(c2ccccc2)CCN(CCc2ccccc2)CC1		28.2 µM (active)		inactive	inactive		inactive	inactive		inactive	inactive	inactive					inactive	inactive		inactive
CC(C)OS(C)(=O)=O		inactive	inactive		inactive	inactive	inactive	inactive	inactive	inactive	inactive		inactive		inactive	inactive		inactive		inactive
CC(=O)c1cc(C(C)(C)C)cc2c1CCC2(C)C		inactive				inactive	inactive	inactive	inactive	inactive	inactive		inactive		inactive	inactive		inactive		inactive
N#CSCSC#N		12.6 µM (active) and 19.3 µM (active)	22.4 µM (active) and 21.7 µM (active)	62.5 µM (active)		11.1 µM (active) and 6.79 µM (active)	12.5 µM (active) and 13.5 µM (active)	inactive	2.79 µM (active) and 2.41 µM (active)	inactive		inactive	70.1 µM (active)		inactive			56.2 µM (active) and 19.3 µM (active)	49.6 µM (active)	34.3 µM (active)
CCCCCCCCCCBr		inactive	inactive	inactive	inactive	inactive	inactive	inactive	inactive	inactive	inactive	inactive			inactive	inactive		inactive		inactive
C[C@]12Cc3nonc3C[C@@H]1CC[C@@H]1[C@@H]2CC[C@@]2(C)[C@H]1CC[C@]2(C)O		19 µM (active)		inactive	inactive		inactive	inactive		inactive	inactive	inactive	inactive		inactive			inactive	21.1 µM (active)	inactive
O=[N+]([O-])c1c2ccccc2cc2ccccc12		inactive	inactive	inactive				inactive	67.8 µM (active)	inactive	5.43 µM (active)	inactive	inactive		inactive	inactive		inactive		inactive
